Assay results from PubChem BioAssay (NCATS).
Where “and” joins values, the source holds several entries; their conditions need not be identical. Equal values may be shown once. Unmarked numbers belong to inactive results. Records with an inconclusive call do not appear. A call without a number means that no potency is given here. Calls of active or inactive are those of the source. Calls follow the shape of the dose curve; as a rule, active = well fitted curve in the direction sought with a large enough effect; inconclusive = small, poorly fitted or top-dose-only effect, or another doubt; inactive = no such curve, though single readings can be large; an effect the other way counts as inactive or inconclusive.

What follows are compounds tested against Cytochrome P450 3A4 (Homo sapiens) (UniProt P08684) (assay: qHTS Assay for Inhibitors and Substrates of Cytochrome P450 3A4 (AID 884; also: nearly all actives have a fitted effect of over 50% in size; also: potency is read from the fitted curve at half-maximal effect)). Conditions: recombinant CYP3A4, Luciferin-PPXE luminescence; series mostly up to 57.1 µM.
Procedure, shortened: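 Luminescent readout of luciferin produced by CYP3A4 (20 nM) dealkylation of Luciferin-PPXE, 25 uM (its KM). NADPH-driven reaction ran 60 min at RT after 10 min compound preincubation; data scaled to 57 uM ketoconazole as 100% inhibition.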

Chain of Cytochrome P450 3A4 (Homo sapiens) (P08684 whole entry, looked up): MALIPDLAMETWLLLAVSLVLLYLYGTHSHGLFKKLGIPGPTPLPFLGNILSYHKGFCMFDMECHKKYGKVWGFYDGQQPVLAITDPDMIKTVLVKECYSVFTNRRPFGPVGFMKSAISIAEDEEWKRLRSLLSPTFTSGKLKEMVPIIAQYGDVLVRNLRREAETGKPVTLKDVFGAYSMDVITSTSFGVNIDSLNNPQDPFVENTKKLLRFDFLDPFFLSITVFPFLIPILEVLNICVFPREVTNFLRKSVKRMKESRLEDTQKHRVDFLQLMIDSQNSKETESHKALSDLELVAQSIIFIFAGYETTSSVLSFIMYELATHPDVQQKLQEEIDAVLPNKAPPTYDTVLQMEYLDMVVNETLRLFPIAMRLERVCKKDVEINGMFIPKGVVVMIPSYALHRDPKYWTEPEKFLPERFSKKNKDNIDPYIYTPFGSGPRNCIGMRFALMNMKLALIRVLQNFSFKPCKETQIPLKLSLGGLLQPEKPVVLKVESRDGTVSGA

Structure (SMILES) | activity change, negative = inhibition | Potency
CC1CCC2C(=O)OC(COc3ccc(C(C)(C)C)cc3)CN2C1c1ccc(Br)cc1 (stereo not given) | -22.1% [at 11.4 µM] and -29.8% [at 11.4 µM] and -21% [at 11.4 µM] | –
COC(=O)NC(c1ccc2ccccc2c1)C(C(C)=O)C(=O)OC (stereo not given) | -19.4% [at 11.4 µM] | –
COC(=O)CC1=COC2OCC3=CC[C@@H]1C32 (stereo not given in full) | -15.8% [at 11.4 µM] | –
COC(=O)CC1=COC(O)C2C(CO)=CC[C@@H]12 (stereo not given in full) | -14.7% [at 11.4 µM] | –
CCOC(=O)OCC1OC(c2ccc(C(C)=O)cc2)C=CC1OC(=O)OCC (stereo not given) | -24.1% [at 11.4 µM] | –
CCOC(=O)OCC1OC(c2ccccc2)C=CC1Oc1ccc2oc(=O)cc(C)c2c1 (stereo not given) | -10.6% [at 11.4 µM] | –
CCCCCCC1Cc2cc(OC)c(OC)cc2C(C(C(=O)OCC)C(=O)OCC)O1 (stereo not given) | – | 3.16 µM (active) and 1.58 µM (active)
Cc1c(OCc2ccccc2)cccc1OCc1ccccc1 | -25.2% [at 11.4 µM] | –
CC1(C)OC(C(O)(c2cc(F)c(F)c(F)c2)c2cc(F)c(F)c(F)c2)C(C(O)(c2cc(F)c(F)c(F)c2)c2cc(F)c(F)c(F)c2)O1 (stereo not given) | -15% [at 11.4 µM] | –
CC12CC3OS(=O)OC3CC3C4C(C(OCc5ccccc5)C31)C42 (stereo not given) | -26.1% [at 11.4 µM] | –
COC(=O)NC(c1cccc(F)c1)[C@@]1(C(=O)OC)CCCC1=O (stereo not given in full) | -15.7% [at 11.4 µM] | –
CC(C)C(=O)NC(=O)C1CCCN1C(=O)/C=C/c1ccccc1 (stereo not given) | -10.1% [at 11.4 µM] | –
CC1(C)OC(C(O)(c2cccc3c2oc2ccccc23)c2cccc3c2oc2ccccc23)C(C(O)(c2cccc3c2oc2ccccc23)c2cccc3c2oc2ccccc23)O1 (stereo not given) | -15.2% [at 11.4 µM] | –
CC(=O)c1ccc(C2C=CC(Oc3ccc(-c4ccccc4)cc3)C(CO)O2)cc1 (stereo not given) | 0.0168% [at 11.4 µM] | –
COC(=O)NC(c1ccccc1)C(C#N)C(=O)OC (stereo not given) | -16.5% [at 11.4 µM] | –
COc1cc(C2NC(C(=O)O)Cc3c2[nH]c2ccccc32)cc(OC)c1OC (stereo not given) | -17.2% [at 11.4 µM] | –
CCC(=O)CC(NC(=O)OC)c1ccc(F)cc1 (stereo not given) | -17.9% [at 11.4 µM] | –
Cc1ccc(C#CC2C=CC(Oc3ccc4c(c3)OCO4)C(CO)O2)c(C)c1 (stereo not given) | -16.9% [at 11.4 µM] | –
COC(=O)NC(c1cccc(F)c1)[C@]1(C(C)=O)CCCC1=O (stereo not given in full) | -13.9% [at 11.4 µM] | –
COC(=O)NC(c1cccc(F)c1)C(C(C)=O)C(=O)OC (stereo not given) | -17.1% [at 11.4 µM] | –
COc1cccc(/C=C/C2=CC3(C)CC2(C)C(c2cccc(OC)c2)CC3=O)c1 (stereo not given) | – | 3.98 µM (active)

These compounds were tested against Cytochrome P450 3A4 (Homo sapiens) (UniProt P08684) (assay: qHTS Assay for Activators of Cytochrome P450 3A4 (AID 885; also: nearly all actives have a fitted effect of over 65% in size)). Conditions: recombinant CYP3A4, Luciferin-PPXE luminescence, 60 min; series mostly up to 57.1 µM.
Procedure, shortened: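 Luminescent readout of luciferin formed from 25 uM Luciferin-PPXE (KM level) by 20 nM CYP3A4 in 200 mM KPO4, with 60 min NADPH-driven reaction at room temperature after 10 min compound exposure. Ketoconazole (57 uM) defined 100% inhibition.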

Structure (SMILES) | activity change, positive = activation
COc1ccc(OCC2CC3C(CCC(C)C3c3ccc(Br)cc3)C(=O)O2)cc1 (stereo not given) | -84.4% [at 11.4 µM]
COC(=O)NC(CC(C)=O)c1ccc2c(c1)OCO2 (stereo not given) | -67.3% [at 11.4 µM]
CCCCCCC1Cc2cc(OC)c(OC)cc2C(C(C(=O)OCC)C(=O)OCC)O1 (stereo not given) | -66.2% [at 11.4 µM] and -65.3% [at 11.4 µM]
COc1cccc(/C=C/C2=CC3(C)CC2(C)C(c2cccc(OC)c2)CC3=O)c1 (stereo not given) | -78.1% [at 11.4 µM]

These compounds were tested against Cytochrome P450 2D6 (Homo sapiens) (UniProt P10635) (assay: qHTS Assay for Inhibitors and Substrates of Cytochrome P450 2D6 (AID 891; also: nearly all actives have a fitted effect of over 60% in size; also: potency is read from the fitted curve at half-maximal effect;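 as to activity change, negative = inhibition: luciferin methyl ether substrate demethylated by CYP2D6 with NADPH regeneration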)). Conditions: recombinant CYP2D6, luciferin-ME EGE luminescence; series mostly up to 11.4 µM.
Procedure, shortened: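 Luminescent read-out of luciferin formed by 5 nM human CYP2D6 demethylating 30 uM Luciferin-ME EGE (Km level) over 60 min at room temperature after NADPH regeneration addition. Data normalized to full inhibition by 1.43 uM quinidine.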

Chain of Cytochrome P450 2D6 (Homo sapiens) (P10635 whole entry, looked up): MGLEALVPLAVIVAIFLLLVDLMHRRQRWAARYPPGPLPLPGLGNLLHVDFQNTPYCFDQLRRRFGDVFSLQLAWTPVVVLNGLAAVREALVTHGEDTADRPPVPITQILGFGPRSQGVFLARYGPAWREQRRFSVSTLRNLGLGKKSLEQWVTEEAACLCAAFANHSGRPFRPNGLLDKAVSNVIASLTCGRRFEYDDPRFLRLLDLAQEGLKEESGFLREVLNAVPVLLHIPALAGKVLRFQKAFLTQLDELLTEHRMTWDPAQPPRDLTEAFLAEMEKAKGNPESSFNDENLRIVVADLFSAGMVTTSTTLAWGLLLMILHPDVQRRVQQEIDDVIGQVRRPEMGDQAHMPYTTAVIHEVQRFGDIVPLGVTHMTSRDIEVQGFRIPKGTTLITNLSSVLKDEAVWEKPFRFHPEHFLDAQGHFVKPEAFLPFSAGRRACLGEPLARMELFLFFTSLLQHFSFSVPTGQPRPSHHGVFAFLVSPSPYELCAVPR

Structure (SMILES) | Potency
CCOP(=O)(CC(C(C)=O)C(O)c1ccccc1)OCC (stereo not given) | inactive
O=C(/C=N/O)NCCCCNC(=O)/C=N/O | inactive
CCOC(=O)[C@]1(C(/C=C/c2ccco2)NC(=O)OC)CCCC1=O (stereo not given in full) | inactive
CCOC(=O)CCCCC1=CC2=CC(=O)C(C)(O)C(=O)C2=CO1 (stereo not given) | inactive
COc1cc(C2c3[nH]c4ccccc4c3CC3C(=O)N4C(Cc5c([nH]c6ccccc56)C4c4cc(OC)c(OC)c(OC)c4)C(=O)N32)cc(OC)c1OC (stereo not given) | inactive
CNc1ccccc1C(=O)OCC(=O)c1ccccc1 | inactive
CCCCC1CN2C(CCC(C)C2c2ccc(Br)cc2)C(=O)O1 (stereo not given) | inactive
COc1cccc(C2NC(C(=O)O)CCC2C)c1 (stereo not given) | inactive
C=CCc1cccc(C2NC(C(=O)O)CCC2C)c1 (stereo not given) | inactive
CC12C=C(/C=C/C=C/c3ccco3)C(C)(C1)C(/C=C/c1ccco1)CC2=O (stereo not given) | inactive
CC(=O)Nc1ccc(C2NC(C(=O)O)CCC2C)cc1 (stereo not given) | inactive
O=C1C2Cc3c([nH]c4ccccc34)C(c3ccccc3)N2C(=O)C2Cc3c([nH]c4ccccc34)C(c3ccccc3)N12 (stereo not given) | inactive
OCC1OC(c2ccccc2)C=CC1Oc1cc(Cl)cc(Cl)c1 (stereo not given) | inactive
COC(=O)NC(/C=C/c1ccco1)[C@@]1(C(=O)OC)CCCC1=O (stereo not given in full) | inactive
CC1C=CCCOC1c1ccccc1 (stereo not given) | inactive
CCN1C(C)=C(C(=O)OC)C(c2ccccc2)N2C(=O)[C@@]3(C(=O)OC)O[C@@]12C1C(=O)N(C)C(=O)C13 (stereo not given in full) | inactive
CC1CCC2C(=O)OC(COc3ccc(C(C)(C)C)cc3)CN2C1c1ccc(Br)cc1 (stereo not given) | inactive
COC(=O)NC(c1ccc2ccccc2c1)C(C(C)=O)C(=O)OC (stereo not given) | inactive

Structure (SMILES) | Potency
COC(=O)CC1=COC2OCC3=CC[C@@H]1C32 (stereo not given in full) | inactive
COC(=O)CC1=COC(O)C2C(CO)=CC[C@@H]12 (stereo not given in full) | inactive
CCOC(=O)OCC1OC(c2ccc(C(C)=O)cc2)C=CC1OC(=O)OCC (stereo not given) | inactive
CCOC(=O)OCC1OC(c2ccccc2)C=CC1Oc1ccc2oc(=O)cc(C)c2c1 (stereo not given) | inactive
Cc1c(OCc2ccccc2)cccc1OCc1ccccc1 | inactive
CC1(C)OC(C(O)(c2cc(F)c(F)c(F)c2)c2cc(F)c(F)c(F)c2)C(C(O)(c2cc(F)c(F)c(F)c2)c2cc(F)c(F)c(F)c2)O1 (stereo not given) | inactive
CC12CC3OS(=O)OC3CC3C4C(C(OCc5ccccc5)C31)C42 (stereo not given) | inactive
COC(=O)NC(c1cccc(F)c1)[C@@]1(C(=O)OC)CCCC1=O (stereo not given in full) | inactive
CC(C)C(=O)NC(=O)C1CCCN1C(=O)/C=C/c1ccccc1 (stereo not given) | inactive
CC1(C)OC(C(O)(c2cccc3c2oc2ccccc23)c2cccc3c2oc2ccccc23)C(C(O)(c2cccc3c2oc2ccccc23)c2cccc3c2oc2ccccc23)O1 (stereo not given) | inactive
CC(=O)c1ccc(C2C=CC(Oc3ccc(-c4ccccc4)cc3)C(CO)O2)cc1 (stereo not given) | inactive
COC(=O)NC(c1ccccc1)C(C#N)C(=O)OC (stereo not given) | inactive
COc1cc(C2NC(C(=O)O)Cc3c2[nH]c2ccccc32)cc(OC)c1OC (stereo not given) | 1.26 µM (active)
CCC(=O)CC(NC(=O)OC)c1ccc(F)cc1 (stereo not given) | inactive
Cc1ccc(C#CC2C=CC(Oc3ccc4c(c3)OCO4)C(CO)O2)c(C)c1 (stereo not given) | inactive
COC(=O)NC(c1cccc(F)c1)[C@]1(C(C)=O)CCCC1=O (stereo not given in full) | inactive
COC(=O)NC(c1cccc(F)c1)C(C(C)=O)C(=O)OC (stereo not given) | inactive
